# Screening data (PubChem)
# SRC1 inh: human NCOA1 inhibition. Q15788. 360,000 tested, 0.12% active. HEK293 GAL4-SRC1 luciferase reporter, luminescence. AID 588354. inhibition, % at 3.6 µM;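 active = inhibition above the campaign mean plus 3 SD, with each screening campaign given its own cutoff, cut at about 60% in these data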;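 also: 0% = DMSO treated cells and 100% = gossypol at 36 µM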
# NCOA2 inhibitor: human SRC2 (NCOA2) inhibition | Q15596 | HEK293 GAL4-SRC2 luciferase reporter, luminescence | inhibition, % at 9 µM | 370,000 tested, 0.17% active | AID 651957;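 active = inhibition above the mean inhibition of all tested compounds plus 3 SD, set per campaign, cut at about 52% in these data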;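 also: 0% = DMSO treated cells and 100% = cells given Gossypol at 36 µM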
# NCOA3 inh: inhibits human SRC3 coactivator. HEK293 GAL4-SRC3 luciferase reporter, luminescence. 360,000 tested, 0.17% active. AID 588352. Q9Y6Q9. inhibition, % at 3.6 µM;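 active = inhibition above a per-campaign cutoff, the mean of all compounds plus 3 SD, cut at about 60% in these data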;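 also: 0% = DMSO-treated cells and 100% = gossypol-treated cells at 36 µM; higher means less SRC3-driven luciferase light from the GAL4 reporter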
# Gli-Sufu block: Gli-Sufu pathway antagonism; Sufu-KO-LIGHT fibroblasts, Gli luciferase reporter luminescence; inhibition, % at 5 µM; 340,000 tested, 0.74% active;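 active = inhibition above about 55%, limit read from the data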;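 also: 0% = DMSO-treated cells and 100% = wells with medium but no cells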
# LRH-1 inv ag: NR5A2 inverse agonism in reporter assay; 360,000 tested, 0.13% active; HEK293T StAR-luciferase reporter, LRH-1 transfected, 24 h; AID 602396; inhibition, % at 3.6 µM;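 active = inhibition above the mean inhibition of all tested compounds plus 3 SD, cut at about 73% in these data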;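 also: 0% = DMSO wells and 100% = reporter-only cells lacking LRH-1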
# Starred values were filed as active, the others as inactive; x = no result given. Hits are enriched below; roughly 0.83% of the tested compounds scored in any of these assays.
SMILES,SRC1 inh,NCOA2 inhibitor,NCOA3 inh,Gli-Sufu block,LRH-1 inv ag
CCCCCC(=O)NC1CCCCN(Cc2ccc(Cl)cc2)C1=O (stereo not drawn),x,-0.1,x,x,x
CS(=O)(=O)N(CC(=O)Nc1ccccc1-c1ccccc1)c1ccc(F)cc1,-7.6,17.6,9.7,3.5,-8.0
COc1ccc(CCNS(=O)(=O)c2csc(C(N)=O)c2)cc1OC,-2.3,-70.4,-4.1,-9.1,3.9
COc1ccc(/C=C2/SC(=S)N(CCC(=O)O)C2=O)cc1,49.4,84.3*,48.1,27.4,20.1
CC(C)=CC(O)C/C(C)=C/COc1ccc2ccc(=O)oc2c1 (stereo not drawn),45.8,-14.6,63.2*,3.1,84.7*
O=C(CSc1nnc(COc2ccccc2)n1-c1ccccc1)Nc1ccc(S(=O)(=O)Nc2nccs2)cc1,x,-2.1,x,x,x
COc1ccc(C(=O)C(CN2CCOCC2)c2ccccc2)cc1 (stereo not drawn),33.1,55.2*,50.3,13.6,18.8
NC(=Nc1nc(-c2ccccn2)cc2ccccc12)c1ccccn1,71.1*,-68.6,81.2*,86.5*,57.3
COc1ccc2c(c1)CCCN2C(=O)C1CCCN(S(=O)(=O)c2ccccc2)C1 (stereo not drawn),x,32.0,x,x,x
Cc1cc(C)n(C(=O)c2cccc([N+](=O)[O-])c2C)n1,9.5,-16.6,-7.8,-3.5,-1.1
CC(=O)Nc1ccc(NC2=Nc3ccccc3N3C2=Nc2c(c(C)nn2-c2ccccc2)C3c2ccccc2)cc1 (stereo not drawn),1.7,0.4,14.9,60.4*,2.8
CC(=O)Nc1ccc(S(=O)(=O)N2CCC(C(=O)NC3CCCC3)CC2)cc1,-3.9,-16.1,8.8,3.6,-4.9
Cc1cc(C)nc(-n2nc(C)cc2Nc2ccccc2)n1,5.7,-6.0,-9.4,1.5,75.1*
COC(=O)C1CN(Cc2cn(CCOC(C)=O)nn2)CCS(=O)(=O)N1Cc1ccc(F)cc1 (stereo not drawn),x,2.2,x,x,x
COc1ccc(/C=N/N2CCN(Cc3ccccc3)CC2)cc1,0.6,27.8,-50.9,3.1,4.2
COc1ccc2c(c1)c([C@@H]1[C@H](C)[C@H]3CCCC[C@H]3CN1S(=O)(=O)c1ccc(C)cc1)cn2C,-25.8,4.2,-4.1,6.4,2.3
O=C(c1ccc(F)cc1)C(CN1CCOCC1)c1ccccc1 (stereo not drawn),5.7,51.9,73.7*,11.0,7.9
O=[N+]([O-])c1ccc(O)c(/C=N/Nc2ccc(Cl)nn2)c1,67.9*,-11.1,81.6*,86.1*,13.7
COc1ccc(/C=C2\SC(=S)N(CCCC(=O)Nc3ccc(O)cc3)C2=O)cc1,9.2,60.4*,19.5,38.7,10.6
O=C1C=CC2(C=C1)O[C@H](Cc1ccccc1)[C@@H](Cc1ccccc1)O2,-203.7,53.6*,-189.6,43.5,70.9
COCCCNC(=O)C[C@H]1C[C@@]2(C(=O)OC)C(=C[C@H](COCc3ccccc3)O[C@@H]2C)N(Cc2ccccc2)C1=O,x,6.1,x,x,x
CCCC(=O)Nc1ccc(C(=O)N/N=C/c2ccc([N+](=O)[O-])o2)cc1,65.0*,48.3,70.9*,10.9,83.1*
COC(=O)[C@]12C[C@H](CC(=O)N3CCSCC3)C(=O)N(Cc3cccc4ccccc34)C1=C[C@H](COCc1ccccc1)O[C@@H]2C,x,22.3,x,x,x
CCC1C/C(=C\c2cccnc2)C(=O)/C(=C/c2cccnc2)C1 (stereo not drawn),-393.7,91.9*,45.1,-3.0,51.6
CCOC(=O)c1ccc(NC(=O)c2ccc(C)c(S(=O)(=O)N3CCOCC3)c2)cc1,41.2,50.2,53.5,-12.4,79.9*
SMILES,SRC1 inh,NCOA2 inhibitor,NCOA3 inh,Gli-Sufu block,LRH-1 inv ag
O=C(NC1CCCCC1)C(c1cccnc1)N(C(=O)CCl)c1cccc(Cl)c1 (stereo not drawn),37.3,56.8*,69.2*,-0.4,-26.6
CC(=C\c1ccccc1)/C=C1/SC(=S)N(CCCC(=O)O)C1=O,-8.6,53.0*,1.6,5.3,3.2
C=C1C(=O)c2sccc2C(c2ccc(OC)c(OC)c2)C1COC(C)=O (stereo not drawn),59.4,84.0*,47.4,44.0,70.5
Cc1ccc(S(=O)(=O)N2CCC(c3nc4ccccc4o3)CC2)s1,x,-5.7,x,x,x
Clc1ccccc1C1=Nn2c(nnc2-c2ccncc2)SC1,58.4,53.9*,65.7*,-7.8,31.2
Cc1nc2c(o1)C(=O)c1ccccc1C2=Nc1ccccc1,37.2,-15.7,76.6*,3.8,22.0
C=C1C(=O)[C@@]23[C@H](O)C[C@@H]4C(C)(C)CC[C@H](O)[C@@]4(C)[C@@H]2CC[C@@H]1[C@H]3O,43.8,60.1*,34.5,79.6*,37.9
OCCCNc1ncnc2sc(-c3ccccc3)cc12,-32.7,19.6,22.3,-8.0,-7.3
C=CCn1c(C)cc(C(=O)COc2ccc(C)nc2[N+](=O)[O-])c1C,50.3,61.1*,37.5,24.1,39.5
O=C(CN1C(=O)CCSc2ccccc21)Nc1ccc(Cl)c(Cl)c1,x,-7.3,x,x,x
CCOC(=O)c1sc(NC(=O)c2cc(-c3ccc(C)cc3)nc3ccccc23)c(C#N)c1C,4.7,8.4,-4.8,41.3,2.0
O=C(/C=C/c1cn(-c2ccccc2)nc1-c1cccnc1)c1ccco1,2.4,64.0*,8.4,-2.0,1.9
O=C1/C(=C/c2cccnc2)CCC/C1=C\c1cccnc1,x,73.7*,x,3.2,x
Cc1cc(C)cc(C(=O)OCCCN(C)C2CN(Cc3cn(Cc4ccc([N+](=O)[O-])cc4)nn3)S(=O)(=O)C2)c1 (stereo not drawn),x,-31.1,x,x,x
COCCCN1C(=O)[C@H](CC(=O)NCCCCc2ccccc2)[C@]2(C(=O)OC)CCCCC=C12,x,-6.5,x,x,x
CC1=CC2(C(Cc3ccccc3)N(CC3CC3)C(=NC(=O)c3ccccc3)N2C(=O)OCc2ccccc2)n2c(=O)n(-c3ccccc3)c(=O)n2C1 (stereo not drawn),x,-2.0,x,x,x
c1csc(C2=Nn3c(nnc3-c3ccncc3)SC2)c1,64.9*,43.0,60.1,14.7,40.9
Cc1ccc(C(=O)O)cc1NC(=S)NC(=O)Cc1ccccc1,9.7,11.5,-14.8,-21.2,13.2
CCCCN1CCN(C(=O)C2CCCN(C(=O)c3ccc4c(c3)NC(=O)CS4)C2)CC1 (stereo not drawn),x,-10.1,x,x,x
CCc1ccc(/C=C2\SC(=S)N(CCCC(=O)Nc3ccccn3)C2=O)cc1,8.6,56.9*,13.8,35.0,-2.1
CCN(CC)C(=O)CC[C@H]1CC[C@]2(CCCN(Cc3ccccn3)C2)O1,x,-2.6,x,x,x
COCCn1c(C)cc(C(=O)COc2ccc(C)nc2[N+](=O)[O-])c1C,38.9,53.7*,36.7,6.7,18.4
C(=N\Nc1nc2ccccc2[nH]1)/c1cccc2cccnc12,-10.9,2.1,61.9*,67.3*,63.9
